Compounds with a hit are over-represented: about 2.4% of the library has one in this group of screens.
D2 ag-1: D2 dopamine receptor (human) agonism | activation, % at 2 µM | HEK293 T-REx D2 cells, calcium flux agonist mode | P14416 | actives 0.53% (n = 340,000);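 active = activation over 3 SD above normal in the single-dose calcium agonist read, cut at about 30% in these data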; note: 0% is about no effect
Target sequence (P14416 whole entry, looked up): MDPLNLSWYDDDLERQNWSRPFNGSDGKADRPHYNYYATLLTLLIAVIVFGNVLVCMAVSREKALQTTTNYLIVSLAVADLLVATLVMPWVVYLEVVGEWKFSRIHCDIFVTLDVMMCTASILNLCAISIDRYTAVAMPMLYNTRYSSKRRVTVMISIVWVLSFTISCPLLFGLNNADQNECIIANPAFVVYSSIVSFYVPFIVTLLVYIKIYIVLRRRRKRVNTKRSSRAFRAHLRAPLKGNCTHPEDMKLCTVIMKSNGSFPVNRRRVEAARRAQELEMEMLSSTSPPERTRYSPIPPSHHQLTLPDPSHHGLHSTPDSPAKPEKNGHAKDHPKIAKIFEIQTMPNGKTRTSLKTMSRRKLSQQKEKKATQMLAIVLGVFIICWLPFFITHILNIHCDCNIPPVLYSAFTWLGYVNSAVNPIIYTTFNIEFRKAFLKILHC
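HEK293 Trex D2 cells, tetracycline-induced, o/n 30 C 5% CO2; no-wash Ca dye, RT 30–90 min; 10-cycle baseline, 23 nl cpd added, kinetic Ca read 180 s; agonist hits = positive Ca response.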
D2 PAM-1: positive allosteric modulators of human D2 dopamine receptor; P14416; potentiation, % at 10 µM; HEK293 T-REx D2, calcium flux, EC20 dopamine potentiation; AID 485347; actives 0.34% (n = 340,000);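 active = potentiation over 3 SD above the plate norm, cut at about 30% in these data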; note: 0% is about no effect
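Using a no-wash calcium dye in inducible, force-coupled HEK293 Trex cells expressing D2, we tracked fluorescence each second for 180 s after compound, then for 180 s after EC20 dopamine to detect augmented signalling.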
D2 antag: antagonists of human D2 dopamine receptor. P14416. HEK293 TREx D2 cells, calcium flux, dopamine EC80. inhibition, % at 10 µM. actives 2% (n = 340,000). AID 485344; in the data active = inhibition above about 30%; inactive = below that, where a call was filed; note: 0% is about no effect
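Calcium flux kinetic readout in an inducible HEK293 TREx D2 line plated overnight at 30 C. After 180 s compound exposure, an EC80 dopamine challenge follows with another 180 s kinetic read to detect antagonism.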
D2 ag-2: agonists of human D2 dopamine receptor (beta-arrestin). DiscoveRx PathHunter D2 beta-arrestin, luminescence, 90 min; 100% = 57 uM dopamine signal. activation, % (concentration not given with the values). actives 0.084% (n = 360,000); in the data active = activation above about 40%; inconclusive = between about 15% and that limit
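DiscoveRx PathHunter D2 beta-arrestin cells (2,100/well) attached overnight, then compound-stimulated 90 min at 37 C in HBSS/10 mM HEPES/0.1% Tween-20 buffer; beta-galactosidase complementation read by luminescence after 1 h at ambient temperature. Dopamine 57 uM final (EC100) as control.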
D2 PAM-2: potentiates the human D2 dopamine receptor allosterically | actives 0.23% (n = 360,000) | P14416 | AID 624464 | potentiation, % (test concentration not listed) | DiscoveRx D2 beta-arrestin cells, luminescence, 90 min; 100% = 57 uM dopamine signal; in the data active = potentiation above about 50%; inconclusive = mostly about 30% to 49%
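PathHunter D2 cells, attached overnight at 37 deg C, received compound in DMSO plus dopamine at EC20 (50 nM final) for 90 min at 37 deg C. Beta-arrestin recruitment was read as luminescence after 1 h with detection reagent at ambient temperature.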
* marks the source's active call; other numbers are inactive results; ? = inconclusive; / = no result shown; ! = a repeat was not active.

SMILES | D2 ag-1 | D2 PAM-1 | D2 antag | D2 ag-2 | D2 PAM-2
O=C1C=C(O)CC(c2ccc(Cl)cc2)C1 (stereo not given) | 1 | 4 | -8 | -1 | -21
COC(=O)[C@H](CC(C)C)NS(=O)(=O)c1ccccc1 | -2 | 3 | 17 | -2 | -9
CCOC(=O)N1CCN(C(=O)c2ccc3nc(N4CCCCC4)sc3c2)CC1 | 0 | 10 | 12 | 2 | 4
Cc1ccc(C)c(S(=O)(=O)c2cn(C)c3cc(N4CCCCC4C)c(F)cc3c2=O)c1 (stereo not given) | 0 | -8 | / | / | /
CCOc1ccc(CCNC(=O)CCc2c(C)nc3cc(-c4ccccc4OC)nn3c2C)cc1 | 0 | 4 | / | / | /
O=c1cc(-c2ccc(O)cc2)oc2ccc(O)cc12 | 0 | -7 | 37* | -1 | 11
Nc1nc(NCCc2ccccc2)nc(NCCO)c1[N+](=O)[O-] | 0 | 34* | 1 | -1 | -6
CC(Sc1nnc(-c2ccccc2F)n1C1CC1)C(=O)N1CCCC1 (stereo not given) | 0 | 6 | -7 | -3 | -2
O=C(NCCCN1CCN(c2ccc(F)cc2)CC1)c1cnn(-c2ccc(F)cc2)c1-n1cccc1 | 4 | -17 | / | / | /
O=C(Nc1ncc(S(=O)(=O)c2ccc([N+](=O)[O-])cc2)s1)c1cccc2ccccc12 | 26 | -3 | 9 | -2 | 62*
CCCNC(=O)C(Cc1ccc(Cl)cc1)NC(=O)c1ccc(-c2ccccc2)cc1 (stereo not given) | 0 | -2 | -2 | 0 | 1
COc1ccc(CNC(=O)Nc2cn(CC(C)C)c(=O)c3ccccc23)cc1 | -1 | 2 | / | / | /
COc1ccc(CCC(=O)NC2CC(=O)N(c3ccc(F)cc3)C2)cc1 (stereo not given) | 0 | 3 | / | / | /
O=C(O)c1ccccc1SCc1nc2ccccn2c1Br | 0 | 0 | 51* | -6 | -10
O=C(CSc1nc2ccccc2o1)Nc1nc(-c2ccccc2)cs1 | -1 | -21 | 30* | -3 | -13
Nc1nonc1OCCOCCOCCOc1nonc1N | 0 | 11 | -17 | -3 | -1
CCOc1cc(/C=C2\CCCc3c2nc2ccccc2c3C(=O)O)ccc1OC | 87* | -27 | 38* | -2 | 6
O=C(NCCSCc1ccco1)Nc1cc(Cl)cc(Cl)c1 | 2 | -13 | 30* | -1 | -17
Cc1cc(/C(N)=N/OC(=O)c2cccc(Cl)c2)no1 | 0 | -1 | 50* | 5 | 13
Cc1cccc(C)c1NC(=O)N1C2CCCC1CC(NC(=O)C(C)(C)C)C2 (stereo not given) | 0 | 14 | 38* | 0 | -6
COCC(C)n1c(C)cc(C(=O)COC(=O)/C=C/c2cccc(F)c2)c1C (stereo not given) | 0 | 53* | 4 | 2 | -3
Cc1ccc(CC(=O)Nc2ccc(F)c([N+](=O)[O-])c2)cc1C | 2 | -8 | 42* | -3 | -9
Cc1ccccc1NC(=O)C1(C)Cc2ccccc2C(=O)O1 (stereo not given) | 2 | 33* | -10 | -2 | -6
CCN1C(=O)c2cccc3c(N)ccc(c23)C1=O | 151* | -9 | 61* | 14 | 2
CCOC(=O)CSc1nnc(-c2cccs2)n1-c1ccccc1 | -1 | 32* | -7 | -3 | 7
SMILES | D2 ag-1 | D2 PAM-1 | D2 antag | D2 ag-2 | D2 PAM-2
CCCOc1ccc(C(=O)NCC(c2cccs2)N(C)C)cc1OC (stereo not given) | -1 | -19 | -6 | -3 | -35
O=C(Nc1nnc(SCC(=O)N2CCCCC2)s1)c1ccc(F)cc1F | 0 | -3 | 55* | 3 | 1
COc1ccccc1N1CCN(C2CCN(C(=O)c3cccc(F)c3)CC2)CC1 | 0 | -6 | -16 | -1 | -26
N/C(Cc1ccc([N+](=O)[O-])cc1)=N\OC(=O)Cc1ccc(Cl)cc1 | -1 | -9 | 10 | 3 | 26
S=C(NCc1ccco1)Nc1ccccc1 | 0 | 8 | 31* | 2 | -3
c1ccc(OCCCCN2CCCCC2)cc1 | 1 | -14 | 0 | -2 | -12
CCOc1cccc(CN2CCCC(N3CCN(c4cccc(Cl)c4)CC3)C2)c1O (stereo not given) | 8 | -9 | 37* | -2 | -21
CCCCCc1c(C)nc(N2CCc3ccccc3C2)[nH]c1=O | -2 | -14 | 32* | -4 | -16
Nc1c(C(=O)c2ccc(Br)s2)oc2ccccc12 | 0 | -9 | 45* | -4 | -6
CCc1cccc(-n2c(=O)c3cccnc3n2CC(=O)NCc2ccccc2)c1 | 0 | -4 | / | / | /
CC(C)(C)c1ccc(Oc2ccc(NC(=O)c3cccs3)cn2)cc1 | 9 | 31* | -1 | 2 | 1
COc1ccccc1C(=O)Nc1ccnn1C1CCN(Cc2csc(C(C)=O)c2)CC1 | 1 | -1 | 32* | -2 | -28
CCc1ccccc1OCCCCN1CCCC1 | 2 | -18 | 46* | -6 | -38
CCOC(=O)c1c(NC(=O)CC)sc2c1CCN(Cc1ccccc1)C2 | 8 | 5 | -13 | -6 | -17
CC(=O)c1ccc(S(=O)(=O)NCCC(=O)OCC(=O)NCCc2ccccc2)cc1 | 0 | -7 | -7 | -3 | -4
Cc1ccc(S(=O)(=O)CCC(=O)OCC(=O)N2c3ccccc3NC(=O)C2(C)C)cc1 | 0 | 6 | 90* | -3 | -15
Cc1ccccc1NC(=O)Cn1nnc(-c2ccc(CN3CCC(C)CC3)cc2)n1 | 2 | -8 | 33* | 0 | -15
COc1cc(C(=O)Nc2nc(C)c(Cc3ccc4c(c3)OCO4)s2)cc(OC)c1OC | 0 | -11 | 40* | -3 | -6
O=C(Nc1cccc(F)c1)Nc1cnccn1 | 1 | 11 | -13 | 1 | -9
COc1cccc(C(=O)O/N=C(\N)c2ccc([N+](=O)[O-])cc2)c1 | 0 | 1 | -7 | ? | 136*
Cc1ccc(-c2nn(CC(=O)Nc3cccc(C(F)(F)F)c3)c(=O)c3ccccc23)cc1 | / | -3 | / | / | /
S=C(Nc1cccc(Cl)c1Cl)NC1CCN(Cc2ccccc2)CC1 | 1 | -18 | 71* | -3 | -39
O=C(NC1CCN(Cc2ccccc2)CC1)c1ccc2c(c1)OCCCO2 | 1 | -23 | 30* | -4 | -30
O=C(Nc1ccccc1)OCCN1CCN(Cc2ccccc2)CCC1=O | -1 | -4 | 4 | -6 | -6
C=CCNC(=O)c1ccccc1NC(=O)COc1ccccc1 | 0 | -2 | 59* | -2 | -6
N#C/C(=C/c1ccc(N2CCCCC2)o1)C(=O)Nc1ccc(Cl)cc1 | 110* | -29 | 62* | 0 | -14
CC1CN(CCOc2ccc(F)cc2)CC(C)O1 (stereo not given) | -1 | 5 | -6 | -2 | -4
CCN(C(=O)c1cn(-c2cccc(OC)c2)c(=O)c2ccccc12)c1ccccc1C | 0 | 3 | / | / | /
Cc1ccc(S(=O)(=O)N(C)C)cc1NC(=O)COC(=O)c1n[nH]c(=O)c2ccccc12 | 0 | -21 | 52* | -7 | -19
